This note sets out measurements from PubChem BioAssay (NCI).

Among the test systems are SK-MEL-2 melanoma; EKVX NSCLC; SN12C renal; UO-31 renal; TK-10 renal; ACHN renal; CAKI-1 renal; A498 renal; CCRF-CEM leukemia; MOLT-4 leukemia.
Common to all, as to test: NCI-60 one-dose screen, 48 h (100 = growth as untreated, 0 = no growth, -100 = all killed)
Holding throughout (conditions): 10 µM unless noted

The panel holds about 83,000 compounds, 20% with a hit somewhere; the sample as a whole holds those more often.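 Method: cells in 96-well plates; compound added at one concentration; 48 h incubation; percent growth measured; values under 10 scored active.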 Unmarked numbers belong to inactive results. The source made the active and inactive calls.

As to `CC(C)(C)n1cc(-c2ccnc(NCCCNS(=O)(=O)c3ccc(Br)cc3)c2)c(-c2cccc(O)c2)n1`, the growth in the assay with SK-MEL-2 melanoma is 19%; in the assay with EKVX NSCLC, 50.1%; in the assay with SN12C renal, 42.9%; in the assay with UO-31 renal, 39%; in the assay with TK-10 renal, 90.1%; in the assay on ACHN renal, 33.1%. The growth in the assay with CAKI-1 renal was 36.7%; with A498 renal, 35.1%; with CCRF-CEM leukemia it was 25.5%; in the assay with MOLT-4 leukemia it was 6.97% (active).

With `N#Cc1c(-c2ccccc2)cc(-c2ccccc2)n(CC(=O)NO)c1=O`, the growth is 34.5% in the assay with SK-MEL-2 melanoma; 41.7% with EKVX NSCLC; 47.8% in the assay with SN12C renal; 25.2% in the assay with UO-31 renal; 73.1% in the assay on TK-10 renal; 43.3% in the assay with ACHN renal. For the same compound, the results for the growth in the assay with CAKI-1 renal, in the assay on CCRF-CEM leukemia and in the assay with MOLT-4 leukemia were 20.8%, -19.2% (active) and -5.67% (active), respectively.

As for `N=C(N)c1ccc(-c2ccc(-c3cncc4ccccc34)s2)cc1F`, the growth is -40.4% (active) with SK-MEL-2 melanoma; -77% (active) in the assay with EKVX NSCLC; -93.1% (active) with SN12C renal; -87.3% (active) in the assay on UO-31 renal; -91.2% (active) in the assay with TK-10 renal; -97.5% (active) in the assay with ACHN renal. The growth with CAKI-1 renal is -87.5% (active); with A498 renal, 73.8%; in the assay on MOLT-4 leukemia, -24.6% (active).

Turning to `Brc1cccc(-c2cc(-c3ccc4nccnc4c3)[nH]n2)c1`, the growth in the assay on SK-MEL-2 melanoma was 46.3% [25 µM]; in the assay with EKVX NSCLC, 16% [25 µM]; in the assay on SN12C renal, 35.5% [25 µM]; with UO-31 renal it was 38.8% [25 µM]; in the assay on TK-10 renal, 52.1% [25 µM]; in the assay with ACHN renal it was 39.6% [25 µM]. Besides, the growth was 29.4% [25 µM] in the assay on CAKI-1 renal, -9.23% [25 µM] (active) with A498 renal, 15.3% [25 µM] in the assay with CCRF-CEM leukemia and 30.2% [25 µM] in the assay with MOLT-4 leukemia.

As for `COc1ccc(/C=C2\Oc3cc(OCCCN4CCCC4)ccc3C2=O)cc1`, the growth in the assay on SK-MEL-2 melanoma was 100%; in the assay on EKVX NSCLC, 89.6%; in the assay on SN12C renal, 90.4%; in the assay with UO-31 renal it was 73.9%; in the assay with TK-10 renal, 95.2%; in the assay with ACHN renal it was 92.6%. For the same compound, the growth in the assay with CAKI-1 renal is 91.6%; in the assay on CCRF-CEM leukemia it was 52.3%; with MOLT-4 leukemia, 72.2%.

Turning to `CCCCCCCCCCCCNC(=O)[C@H]1CSC(c2cc(Br)cs2)N1` (stereo partly specified), the growth is -58.7% (active) in the assay with SK-MEL-2 melanoma; -64% (active) in the assay on EKVX NSCLC; -53.5% (active) in the assay on SN12C renal; -76% (active) in the assay with UO-31 renal; -80.1% (active) in the assay on TK-10 renal; 14.3% in the assay on ACHN renal. Moreover, the growth with CAKI-1 renal was 77.9%; with CCRF-CEM leukemia, -42.1% (active); with MOLT-4 leukemia, -59.8% (active).

In the case of `C=C[C@@H]1C[C@@H]2Cc3ccccc3N1O2`, the growth with SK-MEL-2 melanoma is 87.8%; in the assay on EKVX NSCLC it was 99.5%; with SN12C renal it was 97.5%; with UO-31 renal it was 102%; in the assay with TK-10 renal, 108%; in the assay with ACHN renal it was 110%. The growth in the assay on A498 renal is 107%; with CCRF-CEM leukemia, -50% (active); with MOLT-4 leukemia it was 28.9%.

On to `COc1cc(/C=C/C(=O)N2CCN(C(=O)/C=C/c3cc(OC)c(OC)c(OC)c3)CC2)cc(OC)c1OC`, for which the growth was 110% in the assay with SK-MEL-2 melanoma; 114% in the assay with EKVX NSCLC; 102% in the assay on SN12C renal; 88.5% with UO-31 renal; 121% with TK-10 renal; 106% in the assay on ACHN renal. In addition, the growth with CAKI-1 renal is 119%; with CCRF-CEM leukemia, 98.6%; with MOLT-4 leukemia, 95.9%.

Take `COC(=O)[C@]12CC[C@@H](C)[C@H](C)[C@@H]1C1=CC[C@@H]3[C@@]4(C)C(C=O)=C[C@@](C)(COC(=O)c5ccco5)[C@@H]4[C@H](O)C[C@@]3(C)[C@]1(C)CC2`: the growth was -44.4% (active) in the assay with SK-MEL-2 melanoma; -18.1% (active) with EKVX NSCLC; -19.7% (active) in the assay with SN12C renal; -76.3% (active) in the assay on UO-31 renal; 11.5% in the assay on TK-10 renal; -47.7% (active) with ACHN renal. The growth in the assay with A498 renal is -2.1% (active); in the assay with CCRF-CEM leukemia, -24.1% (active); with MOLT-4 leukemia, -0.738% (active).

As to `COc1ccc(OC)c(/C=C2\Oc3cc(OCCCN4CCCC4)ccc3C2=O)c1`, the growth with SK-MEL-2 melanoma is 104%; in the assay on EKVX NSCLC it was 80.4%; with SN12C renal, 76.2%; in the assay on UO-31 renal it was 56.7%; in the assay with TK-10 renal, 99.8%; in the assay on ACHN renal, 78.2%. In addition, the growth was 82% in the assay on CAKI-1 renal, 50.8% in the assay with CCRF-CEM leukemia and 54.8% with MOLT-4 leukemia.

Regarding `CN1C(=O)N(C)C2C1NN=c1s/c(=C\C=C\c3ccccc3)c(=O)n12` (stereo unspecified), the growth is 61.6% in the assay on SK-MEL-2 melanoma; 69.9% in the assay with EKVX NSCLC; 83.5% in the assay with SN12C renal; 70.3% in the assay with UO-31 renal; 80% in the assay on TK-10 renal; 63.8% in the assay on ACHN renal. Further, the figures for the growth in the assay with CAKI-1 renal, in the assay with CCRF-CEM leukemia and in the assay with MOLT-4 leukemia were 46.1%, 53.8% and 65.2%, respectively.
